# Data as given in publication PMC12820563, “FoxP3 forms a head-to-head dimer in vivo and stabilizes its multimerization on adjacent microsatellites”.
# Whole data set: some 16,000 sequences, median “rpm ratio (pull-down/input)” near 0.94, cut for the highest 2% near 1.7. Many of the other results were omitted from the sample, so the highest values are more common in it than they were.
# Biological target: T1, MBP-FoxP1dN (Mus musculus, UniProt P58462 326-579)
# T1 sequence: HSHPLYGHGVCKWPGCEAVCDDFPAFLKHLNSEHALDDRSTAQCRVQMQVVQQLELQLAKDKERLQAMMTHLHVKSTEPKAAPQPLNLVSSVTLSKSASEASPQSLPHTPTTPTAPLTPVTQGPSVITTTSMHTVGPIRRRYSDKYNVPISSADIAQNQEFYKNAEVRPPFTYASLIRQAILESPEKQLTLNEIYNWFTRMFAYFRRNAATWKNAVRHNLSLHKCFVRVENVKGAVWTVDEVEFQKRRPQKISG
# Assay: PD-seq (MBP pull-down with sequencing); 20 mM Tris-HCl pH 7.5, 100 mM NaCl, 1.5 mM MgCl2, 0.4 uM protein, 0.1 uM dsDNA library, 30 min, room temperature, amylose pull-down; high values mean tight binding
# Details: protein: recombinant; tags: His6-MBP; chain copies: 2; dsDNA, one strand shown
# How it was run: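 Amylose resin was used to capture complexes formed during 30 min at room temperature in Tris pH 7.5 buffer with NaCl and MgCl2 between 0.4 µM His6-MBP-tagged mouse FoxP3 or FoxP1 fragment lacking the N-terminus, expressed in E. coli, and 0.1 µM Klenow-filled double-stranded degenerate DNA library. After three washes, the DNA was released with proteinase K, barcoded by PCR and sequenced on Illumina. Binding is pooled-replicate reads-per-million enrichment, pull-down over input.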
row,Sequence,binding signal
1,GATGATTGTTCTCCCAGCTGATGAATTTGTGAGCTCGAGTAAACAAATTTTCCTAATCTTTCTGTTCAAGCGCCATCTAC,0.999 RPM ratio (pull-down/input)
2,GATGATTGTTCTCCCAGCTGATGAATTGTTTAGATCGAGTAAACAAATTTTCCTAATCTTTCTGTTCAAGCGCCATCTAC,2.19 RPM ratio (pull-down/input)
3,GATGATTGTTCTCCCAGCTGATGAATTTTGTTTTTCGAGTAAACAAATTTTCCTAATCTTTCTGTTCAAGCGCCATCTAC,2.75 RPM ratio (pull-down/input)
4,GATGATTGTTCTCCCAGCTGATGAATTCGTTATTTCGAGTAAACAAATTTTCCTAATCTTTCTGTTCAAGCGCCATCTAC,1.14 RPM ratio (pull-down/input)
5,GATGATTGTTCTCCCAGCTGATGAATTATATTTTTCGAGTAAACAAATTTTCCTAATCTTTCTGTTCAAGCGCCATCTAC,1.61 RPM ratio (pull-down/input)
6,GATGATTGTTCTCCCAGCTGATGAATTTAACGCCTCGAGTAAACAAATTTTCCTAATCTTTCTGTTCAAGCGCCATCTAC,0.91 RPM ratio (pull-down/input)
7,GATGATTGTTCTCCCAGCTGATGAATTATAGACATCGAGTAAACAAATTTTCCTAATCTTTCTGTTCAAGCGCCATCTAC,1.21 RPM ratio (pull-down/input)
8,GATGATTGTTCTCCCAGCTGATGAATTATTGATATCGAGTAAACAAATTTTCCTAATCTTTCTGTTCAAGCGCCATCTAC,1.53 RPM ratio (pull-down/input)
9,GATGATTGTTCTCCCAGCTGATGAATTGATGTTTTCGAGTAAACAAATTTTCCTAATCTTTCTGTTCAAGCGCCATCTAC,2.82 RPM ratio (pull-down/input)
10,GATGATTGTTCTCCCAGCTGATGAATTAAGGGTTTCGAGTAAACAAATTTTCCTAATCTTTCTGTTCAAGCGCCATCTAC,0.875 RPM ratio (pull-down/input)
11,GATGATTGTTCTCCCAGCTGATGAATTTCGTCTCTCGAGTAAACAAATTTTCCTAATCTTTCTGTTCAAGCGCCATCTAC,0.896 RPM ratio (pull-down/input)
12,GATGATTGTTCTCCCAGCTGATGAATTCCGACACTCGAGTAAACAAATTTTCCTAATCTTTCTGTTCAAGCGCCATCTAC,0.88 RPM ratio (pull-down/input)
13,GATGATTGTTCTCCCAGCTGATGAATTCAGACGTTCGAGTAAACAAATTTTCCTAATCTTTCTGTTCAAGCGCCATCTAC,0.787 RPM ratio (pull-down/input)
14,GATGATTGTTCTCCCAGCTGATGAATTGTTTGCTTCGAGTAAACAAATTTTCCTAATCTTTCTGTTCAAGCGCCATCTAC,2.2 RPM ratio (pull-down/input)
15,GATGATTGTTCTCCCAGCTGATGAATTATTTGATTCGAGTAAACAAATTTTCCTAATCTTTCTGTTCAAGCGCCATCTAC,1.05 RPM ratio (pull-down/input)
16,GATGATTGTTCTCCCAGCTGATGAATTCTTGTTTTCGAGTAAACAAATTTTCCTAATCTTTCTGTTCAAGCGCCATCTAC,2.77 RPM ratio (pull-down/input)
17,GATGATTGTTCTCCCAGCTGATGAATTTCAACATTCGAGTAAACAAATTTTCCTAATCTTTCTGTTCAAGCGCCATCTAC,0.964 RPM ratio (pull-down/input)

row,Sequence,binding signal
1,GATGATTGTTCTCCCAGCTGATGAATTAGTTTTATCGAGTAAACAAATTTTCCTAATCTTTCTGTTCAAGCGCCATCTAC,1.02 RPM ratio (pull-down/input)
2,GATGATTGTTCTCCCAGCTGATGAATTAAACTCTTCGAGTAAACAAATTTTCCTAATCTTTCTGTTCAAGCGCCATCTAC,0.825 RPM ratio (pull-down/input)
3,GATGATTGTTCTCCCAGCTGATGAATTTATTTTATCGAGTAAACAAATTTTCCTAATCTTTCTGTTCAAGCGCCATCTAC,1.46 RPM ratio (pull-down/input)
4,GATGATTGTTCTCCCAGCTGATGAATTTGATGCGTCGAGTAAACAAATTTTCCTAATCTTTCTGTTCAAGCGCCATCTAC,1.13 RPM ratio (pull-down/input)
5,GATGATTGTTCTCCCAGCTGATGAATTTCTGTATTCGAGTAAACAAATTTTCCTAATCTTTCTGTTCAAGCGCCATCTAC,1.3 RPM ratio (pull-down/input)
6,GATGATTGTTCTCCCAGCTGATGAATTATTACTGTCGAGTAAACAAATTTTCCTAATCTTTCTGTTCAAGCGCCATCTAC,1.17 RPM ratio (pull-down/input)
7,GATGATTGTTCTCCCAGCTGATGAATTTACGTAATCGAGTAAACAAATTTTCCTAATCTTTCTGTTCAAGCGCCATCTAC,1.82 RPM ratio (pull-down/input)
8,GATGATTGTTCTCCCAGCTGATGAATTTGTTGGTTCGAGTAAACAAATTTTCCTAATCTTTCTGTTCAAGCGCCATCTAC,2.02 RPM ratio (pull-down/input)
9,GATGATTGTTCTCCCAGCTGATGAATTTGTTGCTTCGAGTAAACAAATTTTCCTAATCTTTCTGTTCAAGCGCCATCTAC,1.54 RPM ratio (pull-down/input)
10,GATGATTGTTCTCCCAGCTGATGAATTAGACAGTTCGAGTAAACAAATTTTCCTAATCTTTCTGTTCAAGCGCCATCTAC,0.913 RPM ratio (pull-down/input)
11,GATGATTGTTCTCCCAGCTGATGAATTCCTACCGTCGAGTAAACAAATTTTCCTAATCTTTCTGTTCAAGCGCCATCTAC,0.731 RPM ratio (pull-down/input)
12,GATGATTGTTCTCCCAGCTGATGAATTATTGTTATCGAGTAAACAAATTTTCCTAATCTTTCTGTTCAAGCGCCATCTAC,2.83 RPM ratio (pull-down/input)
13,GATGATTGTTCTCCCAGCTGATGAATTTATTTGGTCGAGTAAACAAATTTTCCTAATCTTTCTGTTCAAGCGCCATCTAC,1.59 RPM ratio (pull-down/input)
14,GATGATTGTTCTCCCAGCTGATGAATTTGTGTATTCGAGTAAACAAATTTTCCTAATCTTTCTGTTCAAGCGCCATCTAC,1.98 RPM ratio (pull-down/input)
15,GATGATTGTTCTCCCAGCTGATGAATTAAGGACATCGAGTAAACAAATTTTCCTAATCTTTCTGTTCAAGCGCCATCTAC,1.06 RPM ratio (pull-down/input)
16,GATGATTGTTCTCCCAGCTGATGAATTTTCTGGCTCGAGTAAACAAATTTTCCTAATCTTTCTGTTCAAGCGCCATCTAC,0.777 RPM ratio (pull-down/input)
